Measured values taken from publication PMC4336329 (PLoS ONE, 2015).
Out of some 310,000 compounds screened, about 14,000 (4.5%) showed an effect of 50% or more. Effects have a minus sign here. For the sample, strong results were picked, then their nearest neighbours and some compounds at random.

Biological target: human ether-à-go-go-related gene (hERG) potassium channel (human, UniProt Q12809)
Assay: primary screen, population patch clamp on CHO cells stably expressing hERG; higher = less effect of the substance
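Further: peak tail current of the secondary pulse compared with the same well before compound.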

human ether-à-go-go-related gene (hERG) potassium channel, sequence (Q12809 whole entry, looked up): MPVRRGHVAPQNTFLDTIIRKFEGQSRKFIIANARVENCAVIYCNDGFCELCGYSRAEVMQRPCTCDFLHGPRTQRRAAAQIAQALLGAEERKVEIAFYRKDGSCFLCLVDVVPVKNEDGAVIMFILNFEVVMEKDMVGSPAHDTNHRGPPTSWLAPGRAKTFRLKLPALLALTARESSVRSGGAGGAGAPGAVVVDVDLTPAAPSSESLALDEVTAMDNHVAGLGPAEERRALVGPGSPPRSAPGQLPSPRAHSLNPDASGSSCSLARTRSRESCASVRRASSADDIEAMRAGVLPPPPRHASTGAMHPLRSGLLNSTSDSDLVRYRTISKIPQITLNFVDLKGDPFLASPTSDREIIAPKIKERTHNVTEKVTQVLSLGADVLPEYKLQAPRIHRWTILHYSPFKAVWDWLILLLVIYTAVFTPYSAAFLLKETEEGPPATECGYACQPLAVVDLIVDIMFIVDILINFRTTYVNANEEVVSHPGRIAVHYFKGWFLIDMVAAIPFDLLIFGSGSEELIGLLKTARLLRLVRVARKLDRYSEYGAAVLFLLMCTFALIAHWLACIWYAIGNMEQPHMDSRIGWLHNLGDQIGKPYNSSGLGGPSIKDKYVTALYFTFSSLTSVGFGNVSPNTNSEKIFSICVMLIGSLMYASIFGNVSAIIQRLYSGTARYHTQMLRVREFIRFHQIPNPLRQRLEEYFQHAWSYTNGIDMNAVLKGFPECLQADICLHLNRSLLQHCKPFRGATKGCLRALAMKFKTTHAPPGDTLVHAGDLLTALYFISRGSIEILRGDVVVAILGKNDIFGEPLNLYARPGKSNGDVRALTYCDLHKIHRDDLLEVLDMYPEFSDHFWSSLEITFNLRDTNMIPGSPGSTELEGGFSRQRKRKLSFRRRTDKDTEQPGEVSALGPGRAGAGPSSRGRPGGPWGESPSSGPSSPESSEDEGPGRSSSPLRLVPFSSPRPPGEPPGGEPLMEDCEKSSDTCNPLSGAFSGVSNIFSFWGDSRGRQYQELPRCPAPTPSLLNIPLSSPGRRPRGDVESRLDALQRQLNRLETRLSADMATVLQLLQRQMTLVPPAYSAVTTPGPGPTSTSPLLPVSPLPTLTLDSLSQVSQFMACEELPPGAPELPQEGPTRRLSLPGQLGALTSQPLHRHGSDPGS

Row | Compound | hERG current change (%, negative = inhibition) at 10uM [%]
1 | CN1CCc2nc(SCc3cccc(Br)c3)c(C#N)cc2C1 | -11.7
2 | COc1ccc(C(CC(=O)NCc2ccco2)c2ccc(F)cc2)cc1 (stereo not drawn) | -22.4
3 | CCc1cccc(C)c1NC(=O)CSc1nc(-c2ccccc2F)nc2nc[nH]c12 | 3.31
4 | CCCCc1c(O)c2ccccc2[nH]c1=O | 0.685
5 | CC(C)C1N=C2c3ccccc3N=C(SCC(=O)c3ccc(O)c(O)c3)N2C1=O (stereo not drawn) | -23.1
6 | Cn1c(CSc2nc3ccccc3s2)nnc1SCC(=O)NCc1cccnc1 | -5.4
7 | CCCN(Cc1ccccc1)C(=S)Nc1ccc(C(C)=O)cc1 | -12.1
8 | CC(=O)Nc1ccc(/C=C/C(=O)c2ccccc2)cc1 | 9.09
9 | O=C1c2cccc3cc([N+](=O)[O-])cc(c23)C(=O)N1CC1CCCO1 (stereo not drawn) | -8.56
10 | Cc1cc(OCC(=O)NCc2ccncc2)c2c(C)c(C)c(=O)oc2c1 | -40.6
11 | O=C1c2ccccc2C(=O)N1Cc1ccco1 | -3.32
12 | c1ccc(C[C@H]2CNCCN2CCc2cccc3ccccc23)cc1 | -35.6
13 | Cc1csc(=O)n1CCC(=O)OCC(=O)c1ccc(Br)cc1 | -18.4
14 | CCOC(=O)c1sc2nc(SCC#N)n(CC3CCCO3)c(=O)c2c1C (stereo not drawn) | -13.5
15 | Cc1c(Cl)cccc1NC(=S)N(CCN(C)C)C(C)c1ccco1 (stereo not drawn) | -55.9
16 | CN(Cc1ccccc1Cl)C(=O)C1CCC(=O)N(CCc2cccc(F)c2)C1 (stereo not drawn) | -52.5
17 | O=C(CSc1nc2ccccc2c(=O)n1CCCN1CCOCC1)NC12CC3CC(CC(C3)C1)C2 | -67.8
18 | COc1cc2c(C(=O)N3CCN(c4cccc(Cl)c4)CC3)cn(CC(C)C)c(=O)c2cc1OC | -63.6
19 | CC1CCN(CCC(=O)Nc2ccc(Cl)cc2)CC1.Cl | -56.9
20 | CC(C)(C)OC(=O)N1CCCN(C(=O)Nc2ccc(OC(F)(F)F)cc2)CC1 | -22.6
21 | Cl.c1ccc(CCCN2CCN(CCOC(c3ccccc3)c3ccccc3)CC2)cc1 | -71.8
22 | Cc1cc(C)cc(C(=O)Nc2ccc(N3CCN(S(C)(=O)=O)CC3)cc2)c1 | 15.7
23 | COCCCNC(=O)CCCCCNS(=O)(=O)c1ccc(Br)cc1 | -21.4
24 | Cc1ccc(C2CC(=O)C(C=NCCN3CCN(C(=S)Nc4ccccc4)CC3)=C(O)C2)cc1 (stereo not drawn) | -26.4
25 | CCCCn1c(=NC(=O)c2cccnc2)c(C#N)cc2c(=O)n3cccc(C)c3nc21 | -10.6
26 | Cc1cc(C(=O)Nc2ccc3[nH]ccc3c2)no1 | 6.46
27 | O=C(CN1CCN(c2ccccc2F)CC1)c1ccc(O)c(O)c1 | -70.7
28 | CCn1c(CCNC(=O)c2ccc(F)cc2)nc2ccccc21 | -33.9
29 | Cc1cc([N+](=O)[O-])ccc1NC(=O)CN1CCN(Cc2ccccc2)CC1 | -73.9
30 | COCCCNC(=O)CCc1nc2cccnc2n1Cc1ccc(OC)cc1 | 10.8
